Rows were chosen to be rich in hits. Some 4% of all compounds tested hit in one or more screens of this group.
TIM10 inh = TIM10 yeast growth inhibition; S. cerevisiae TIM10 strain growth, BacTiter-Glo luminescence, 24 h; inhibition, % at 10 µM; hit rate 1.4% among 330,000; AID 463195;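 active means inhibition of 40% or more at the single tested concentration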;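 further: wild-type TIM10 isogenic control strain grown at permissive 25 °C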
tim10-1 inh = growth inhibitors of tim10-1 mutant yeast | inhibition, % at 20 µM | hit rate 2.2% among 330,000 | AID 463190 | S. cerevisiae tim10-1 ts strain growth, BacTiter-Glo, 24 h;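 active means inhibition of at least 40%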;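 further: mutant grown at 25 °C; 0% = DMSO wells with yeast and 100% = wells holding no yeast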
tim23-1 inh = tim23-1 yeast growth inhibition. S. cerevisiae tim23-1 growth, BacTiter-Glo luminescence, 24 h. hit rate 1.3% among 330,000. inhibition, % at 20 µM;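 active means growth inhibition of the mutant yeast at or above 50%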;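 further: temperature-sensitive mutant grown at 25 °C; plate controls were DMSO-treated mutant yeast for no effect and medium wells lacking yeast for full effect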
NALP1 inh = inhibitors of NALP1 inflammasome in yeast; inhibition, % at 10 µM; S. cerevisiae NALP1/ASC/caspase-1 growth, X-gal OD620, 72 h; hit rate 0.61% among 280,000; in the data active means inhibition mostly above about 24%, no sharp cut-off; inactive means mostly below about 32%
NALP3 yeast inh = inhibitors of NALP3 inflammasome in yeast; Yeast reconstituted NLRP3/ASC/caspase-1, beta-gal luminescence, 24 h; hit rate 0.39% among 330,000; inhibition, % at 10 µM;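 active means inhibition of 50% or more; inactive means inhibition below 50%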;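 further: plate controls were induced DMSO wells for no effect and uninduced yeast grown without galactose for full effect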
tim10 confirm = TIM10 yeast growth inhibition, confirmed | shares compounds with TIM10 inh | S. cerevisiae tim10 strain growth, BacTiter-Glo luminescence, 24 h | inhibition, % at 10 µM | hit rate 63% among 4,600 | AID 463215;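 active means inhibition of yeast growth at or above a set limit in either of two replicates at 10 µM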;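 further: this counterscreen used the strain with wild-type TIM10; 0% = yeast with DMSO and 100% = medium wells lacking yeast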
Numbers without * were called inactive; . = no result shown.

SMILES	TIM10 inh	tim10-1 inh	tim23-1 inh	NALP1 inh	NALP3 yeast inh	tim10 confirm
COc1ccc(CCN(C)C(=S)NC(=O)c2ccc(F)cc2Cl)cc1OC	45*	31	34	7	16	20
O=C(Cn1cc(/C=C\[N+](=O)[O-])c2ccccc21)Nc1ccccc1	43*	38	38	.	-4	55*
Cc1ccc(C(=O)O/N=C(\c2ccccc2)c2ccncc2)cc1	25	28	24	-4	25	.
CCc1c(C)nc2cc(-c3ccc(OC)c(OC)c3)nn2c1N1CCC(C)CC1	31	30	15	-12	27	.
N/C(=N\OC(=O)c1ccc2ccccc2c1)c1ccccn1	45*	36	13	-3	5	51*
O=C(NC(=S)NCCC1=CCCCC1)c1cccnc1	54*	39	43	-9	-37	48*
Cc1cc(Nc2ccc(Br)cc2)nc(-c2ccccc2O)n1	43*	34	45	-38	17	49*
CC1(c2ccc3c(c2)OCCO3)NC(=O)N(CC(=O)Nc2c(F)cccc2F)C1=O (centres undefined)	12	13	2	.	10	.
CC(=O)c1cccc(NC(=S)NCCCCc2ccccc2)c1	41*	28	33	-5	11	-16
CCC(C)(c1nnnn1-c1c(C)cccc1C)N(N=O)c1cccc(C(F)(F)F)c1 (centres undefined)	16	24	33	18	10	.
Cc1cc(OCc2cccc(S(=O)(=O)N3CCOCC3)c2)ccc1Cl	50*	19	35	.	-31	26
Cc1c(C(=O)Nc2nc3ccccc3[nH]2)oc2c(Cl)cccc12	44*	4	45	.	29	24
CCOC(=O)c1ccc(NC(=O)Nc2ncccc2C)cc1	-2	-7	-8	-8	11	.
CCOc1cc(C)cc2oc(=O)cc(-c3ccccc3)c12	-1	33	35	13	42	.
O=C(Cn1cnc2c(oc3ccccc32)c1=O)c1ccccc1	49*	16	42	-11	49	29
COc1ccc(C(=O)N2CC3(CC(c4cccc(NC(=O)CC(c5ccccc5)c5ccccc5)c4)=NO3)C[C@H]2C(N)=O)cc1 (some centres undefined)	96*	24	22	.	13	-5
CC(C)CC(=O)NC(=S)Nc1cccc(NC(=O)c2ccccc2)c1	47*	30	30	30	0	33*
Oc1[nH]c2ccccc2c1N=Nc1ccc(C(F)(F)F)cn1	53*	26	25	8	37	29
CCCc1cc(C(=O)N2CCN(c3ccccc3C)CC2)cs1	40*	32	34	16	-49	36*
COc1cccc(-n2nnnc2S(C)(=O)=O)c1	59*	-13	-49	18	-21	48*
COc1cccc(NC(=O)c2ccc(CN3CCN(c4ccccc4)CC3)cc2)c1	51*	27	26	1	31	21
C/C(=N\NC(=S)NC(C)C)c1cccc([N+](=O)[O-])c1	42*	34	37	16	-17	6
Nc1nonc1C(=O)NCCN=Cc1cc(Cc2ccccc2)cc(Br)c1O	51*	13	-56	11	18	67*
CCn1c(-c2cc(-c3ccccc3)sc2N)n[nH]c1=S	45*	25	41	-3	36	43*
Cn1c(CNC(=O)CNS(=O)(=O)c2ccc(Cl)cc2)cc(=O)n(C)c1=O	3	-11	-8	12	9	.
SMILES	TIM10 inh	tim10-1 inh	tim23-1 inh	NALP1 inh	NALP3 yeast inh	tim10 confirm
O=C(O)CSCC(=O)Nc1ccc(Cl)cc1C(F)(F)F	-8	1	8	-7	15	.
Cc1ccc(-c2noc(CSc3nnc(-c4ccncc4)n3-c3ccc(C)cc3)n2)cc1	43*	38	40	-12	-10	39*
CC(=O)N1CC(=O)N(Cc2ccccc2)/C(=C/c2ccccc2)C1=O	44*	38	48	4	27	40*
CCOC(=O)C1=C(C)N(C)C(=S)NC1c1cccc(Cl)c1Cl (centres undefined)	48*	36	16	4	-4	28
O=S(=O)(Nc1ccc2nc(-c3ccc(Br)o3)[nH]c2c1)c1ccccc1	.	.	.	-15	.	.
Nc1cc(=O)[nH]c(SCC(=O)Nc2cc(Cl)cc(Cl)c2)n1	-5	12	9	-7	9	.
COc1ccc(-c2cc(-c3ccc(OC)cc3)nc(-c3ccc4c(c3)NC(=O)CO4)c2)cc1	41*	20	18	2	8	-4
CC(C)Cn1c(C(C)C)nc([N+](=O)[O-])c1S(=O)(=O)c1ccc(F)cc1	40*	40	30	2	8	30
Cc1nn(-c2ccc(N3CCCCC3)nn2)c(C)c1CCC(=O)Nc1cc(F)ccc1F	20	10	28	2	0	.
O=C(COC(=O)/C=C/c1ccccc1)NC(=O)NCc1ccccc1	9	16	15	.	2	.
CCOC(=O)CCS(=O)(=O)c1nc(-c2ccccc2)cc(C(F)(F)F)n1	52*	18	21	25	42	58*
COc1ccc(S(=O)(=O)N2CCN(CCOc3ccccc3Cl)CC2)cc1OC	97*	15	24	.	31	9
CCCn1cc(S(=O)(=O)c2ccc(F)cc2)c(=O)c2cc(OCC)ccc21	2	4	-3	-24	7	.
C/C(=N\OCC(=O)N/N=C/c1ccc(C)cc1O)c1cccs1	53*	18	18	2	13	26
Cc1cccc(Nc2nc(-c3sc(C)nc3C)cs2)c1	36	23	43	-1	-5	.
CCSc1ccccc1C(=O)N1CCCC1	11	0	1	7	6	.
C=CCCC(=O)NC1CCCc2c1cnn2-c1ccccc1F (centres undefined)	-3	-1	-3	2	27	.
O=S(=O)(NCc1ccc2c(c1)OCO2)c1ccc2oc3ccccc3c2c1	49*	22	32	.	4	35*
S=C(c1ccc(-c2ccc(Cl)cc2)o1)N1CCCCC1	6	22	10	.	6	.
COc1ccc(C(=O)Nc2ccc(S(=O)(=O)N3CCN(C)CC3)cc2)cc1	5	5	-9	.	20	.
CCOc1ccc(/C=C(\C#N)C(=O)Nc2cccnc2)cc1	-6	-7	1	14	14	.
O=S(=O)(NCc1ccc2c(c1)OCO2)c1ccc2c(c1)oc1ccccc12	46*	30	40	20	11	28*
CCN(CC(=O)NCc1cccs1)C(=O)c1cccc(S(=O)(=O)Nc2ccc(C)cc2)c1	12	6	17	.	10	.
Cc1ccc(S(=O)(=O)N2CCOCC2)cc1NC(=O)COC(=O)/C=C/c1ccco1	6	11	10	.	0	.
COCCN1C2=C(C(=O)CC(C)(C)C2)C(c2ccc(OC)c(OC)c2)C2=C1CC(C)(C)CC2=O	-2	12	12	-8	15	.
